GRIN3A LBD mod = binders of NR3A ligand-binding domain, primary screen, biophysical, differential scanning fluorimetry, uHTS; Glutamate receptor ionotropic, NMDA 3A (GRIN3A) ligand-binding domain; NR3A LBD differential scanning fluorimetry, Tm shift; 0% = protein alone, 100% = glycine-bound protein; Tm shift relative to glycine control, % at 25 µM; 340,000 tested, 2.5% active; AID 1259313, 2017;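 active = melting temperature shift of at least 10% of the positive control shift, at one fixed dose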
proKLK7 act = proKLK7 zymogen activators, primary screen, biochemical, fluorescence intensity; Kallikrein-7 (Homo sapiens), P49862; purified proKLK7, EDANS-DABCYL substrate fluorescence; 100% is mature enzyme control, 0% vehicle; activation, % at 7 µM; 370,000 tested, 0.9% active; AID 652039, 2013;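 active = activation above the mean of all tested compounds plus 3 SD, computed per campaign excluding outliers beyond control limits, cut at about 13% in these data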
ADAM10 inh = human ADAM10 inhibitors, primary screen, biochemical, QFRET, HTS. Disintegrin and metalloproteinase domain-containing protein 10 (Homo sapiens), O14672. recombinant ADAM10, EDANS/DABCYL FRET peptide cleavage, 3 h. inhibition, % at 7 µM. 370,000 tested, 0.62% active. AID 720582, 2013;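 active = inhibition above a per-campaign cutoff equal to the mean of compounds falling between control-based bounds plus 3 SD, cut at about 20% in these data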
Target sequence (O14672 214-748 limits assumed): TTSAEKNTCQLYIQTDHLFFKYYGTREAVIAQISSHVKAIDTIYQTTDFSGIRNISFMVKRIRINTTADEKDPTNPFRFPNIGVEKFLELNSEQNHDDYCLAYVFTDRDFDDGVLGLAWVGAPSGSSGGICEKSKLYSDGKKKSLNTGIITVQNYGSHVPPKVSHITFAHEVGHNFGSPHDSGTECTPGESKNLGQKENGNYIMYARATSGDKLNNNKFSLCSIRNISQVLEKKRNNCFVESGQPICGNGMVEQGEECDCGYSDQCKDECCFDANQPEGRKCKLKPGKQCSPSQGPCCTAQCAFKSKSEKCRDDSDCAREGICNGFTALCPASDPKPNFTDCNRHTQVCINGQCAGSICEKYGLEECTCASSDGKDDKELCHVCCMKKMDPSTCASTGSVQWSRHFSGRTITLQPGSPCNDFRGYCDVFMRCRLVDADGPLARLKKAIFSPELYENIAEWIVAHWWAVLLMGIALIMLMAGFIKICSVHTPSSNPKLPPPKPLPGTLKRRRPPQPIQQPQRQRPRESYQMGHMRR
AHR act = AHR activators, primary screen, cell-based, luminescence, luciferase reporter, human. AHR-responsive luciferase reporter cells. 320,000 tested, 2.5% active. AID 2796, 2010. Aryl hydrocarbon receptor (Homo sapiens), P35869. activation, % at 5 µM; in the data active = activation above about 47%
ADAM17 inh = ADAM17 inhibitors, primary screen, biochemical, QFRET; inhibition, % at 6.95 µM; Disintegrin and metalloproteinase domain-containing protein 17 (Homo sapiens), P78536; recombinant ADAM17, EDANS/DABCYL FRET peptide cleavage; 370,000 tested, 0.83% active;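 active = inhibition above the mean of compounds lying between control limits plus 3 SD, set per campaign, cut at about 8.5% in these data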
rCAG binder = binders of r(CAG) RNA repeats, primary screen, biochemical, fluorescence; r(CAG) RNA repeat, TO-PRO-1 dye displacement fluorescence; inhibition, % at 3 µM; 370,000 tested, 1.3% active; AID 651821, 2012;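 active = inhibition above the plate cutoff, the mean of all test compounds on that plate plus 3 SD, cut at about 35% in these data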;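 also: higher means more dye released from RNA so lower well fluorescence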
ADAM10 ctr = ADAM10 inhibitors, counter-screen for ADAM17 exosite inhibitor project, biochemical, FRET, human ADAM10; shares compounds with ADAM17 inh; recombinant ADAM10, EDANS/DABCYL FRET peptide cleavage, 3 h; inhibition, % at 6.95 µM; 2,900 tested, 47% active; AID 743256, 2014;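 active = mean inhibition over the triplicate runs exceeds the activity threshold set in the earlier primary screen, cut at about 20% in these data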
ADAM17 confirm = ADAM17 inhibitors, hit retest, confirmation, biochemical, QFRET peptide cleavage. inhibition, % at 6.95 µM. 2,900 tested, 65% active. shares compounds with ADAM17 inh. AID 743257, 2014. recombinant ADAM17, EDANS/DABCYL QFRET peptide cleavage;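 active = mean inhibition across replicates above the hit cutoff set in the primary screen, cut at about 8.5% in these data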
Large screens that a line does not name were inactive (follow-up assays come after a bar, where shown). Shown are actives, neighbours in structure and some others; about 7% of the full set was active somewhere.

COC(=O)[C@]12CCCCC=C1N(Cc1ccc3c(c1)OCO3)C(=O)[C@H](CC(=O)NCc1cccc3ccccc13)C2	ADAM17 inh 8.9 (no result: GRIN3A LBD mod, AHR act) | ADAM10 ctr 33.3 | ADAM17 confirm 22.3
O=C(N/N=C/c1ccc(O)c(O)c1)c1cc(-c2ccccc2)nc2ccccc12	none
Cc1ccc(-n2c(SCC(=O)Nc3ccccc3-c3ccccc3)nnc2-c2ccco2)cc1	none (no result: GRIN3A LBD mod, AHR act)
COc1ccc(-c2csc(NC(=O)CSc3nc(SC)ns3)n2)cc1	ADAM10 inh 33, AHR act 58, ADAM17 inh 15 | ADAM10 ctr 26 | ADAM17 confirm 17
COc1ccc(S(=O)(=O)Nc2ccc3c(c2)CC(=O)N([C@@H](C)CO)C[C@H](C)[C@@H](CN(C)S(=O)(=O)c2ccc(F)cc2)O3)cc1	ADAM17 inh 10.4 | ADAM10 ctr inactive | ADAM17 confirm inactive
Cc1cccc(N2CCN(C(=O)c3ccc4ncsc4c3)CC2)c1C	ADAM17 inh 8.9 (no result: AHR act) | ADAM10 ctr inactive | ADAM17 confirm inactive
Cc1cc(NC(=O)CSc2cc(Cl)ccc2Cl)n(-c2ccccc2)n1	ADAM17 inh 9.2 | ADAM10 ctr inactive | ADAM17 confirm inactive
CC(C)(C)OC(=O)NC1CCN(c2nc(-c3ccc(Br)cc3)cs2)CC1	none (no result: GRIN3A LBD mod, proKLK7 act, AHR act, rCAG binder)
OCCN1CCN(c2nc3ccccc3nc2-c2ccccc2)CC1	none
COc1ccc(C2CC(c3cc(Br)ccc3F)n3nnnc3N2)cc1 (centres undefined)	none
COC(=O)C1CN(Cc2cn(Cc3ccc(OC)cc3)nn2)CCS(=O)(=O)N1Cc1ccc(OC)cc1 (centres undefined)	none (no result: GRIN3A LBD mod, AHR act)
CC#CCN1c2ccccc2[C@]23C[C@@H](C(=O)OC)N(C(=O)NC4CCCCC4)C2=NC(C(=O)OC)=C(C(=O)OC)[C@H]13	none
O=C(Nc1ccccc1)C1=C[C@@H](C2CCCCC2)C[C@@H](OCc2ccc(CO)cc2)O1	ADAM17 inh 8.7 | ADAM10 ctr inactive | ADAM17 confirm 13
CCn1c(SCC(=O)Nc2ccccc2OC)nc2ccccc2c1=O	none
O=C(C1=C[C@@H](c2ccc(Br)cc2)C[C@@H](OCCCCO)O1)N1CCN(Cc2ccccc2)CC1	ADAM17 inh 8.8 | ADAM10 ctr inactive | ADAM17 confirm inactive
Cc1ccc(NC(=O)CCCN2C(=O)/C(=C/C=C/c3ccccc3)SC2=S)cc1	none
Cc1ccc(-n2cc3c(=O)n(C)c(=O)n(C)c3c2)cc1C	none
COc1ccc(Br)cc1/C=C/C(=O)Nc1c(C)cccc1C	ADAM17 inh 9.8 | ADAM10 ctr inactive | ADAM17 confirm inactive
COc1ccc(/C=C2\CC3(OC(=O)C4CCCC4)CCCN2C3)cc1 (centres undefined)	none (no result: GRIN3A LBD mod, AHR act)
CCOC(=O)c1c(C)[nH]c(C)c1C(=O)COC(=O)/C=C/c1cccc(C(F)(F)F)c1	ADAM17 inh 12.0 | ADAM10 ctr 26.7 | ADAM17 confirm 15.3
Cc1ccc(C)c(-c2nc3cc(N)ccc3o2)c1	none
COc1ccc(-c2cn[nH]c2N)cc1	ADAM17 inh 8.8 | ADAM10 ctr inactive | ADAM17 confirm inactive
C=CCN1[C@H](C)COc2cccc(N3CCCC3)c2S1(=O)=O	none (no result: GRIN3A LBD mod, AHR act)
CCOC(=O)CC(=O)CSCC(=O)Nc1ccc(C)cc1	ADAM17 inh 9.1 | ADAM10 ctr inactive | ADAM17 confirm inactive
O=C(Nc1ccc2c(c1)OCCO2)C(C1CC1)N1CCN(c2ccc(C(F)(F)F)cn2)CC1 (centres undefined)	ADAM17 inh 8.8 (no result: GRIN3A LBD mod, AHR act) | ADAM10 ctr inactive | ADAM17 confirm 10.8
CCC(CO)Nc1cccc2c1S(=O)(=O)N(Cc1cn(Cc3ccc(F)cc3)nn1)Cc1ccccc1O2 (centres undefined)	none (no result: GRIN3A LBD mod, AHR act)
Cc1ccccc1N1CCN(S(=O)(=O)c2ccc3c(c2)n(C)c(=O)c(=O)n3C)CC1	none (no result: GRIN3A LBD mod, AHR act)
O=C(NC1=NCCS1)c1ccc(Cl)c(S(=O)(=O)N2CCc3ccccc32)c1	ADAM17 inh 9.4 | ADAM10 ctr inactive | ADAM17 confirm inactive
CCN(CC)Cc1c(CC(C)C)oc(C)c1C(=O)O	none
CCOC(=O)c1c(C)[nH]c(C)c1C(=O)CSc1nc2ccccc2c(=O)n1-c1ccc(Cl)cc1	ADAM17 inh 11 | ADAM10 ctr 28 | ADAM17 confirm 19
C[C@@H]1CCCCO[C@@H](CN(C)Cc2ccc(Cl)c(Cl)c2)[C@@H](C)CN([C@H](C)CO)C(=O)c2cc(NC(=O)CCC(F)(F)F)ccc2O1	ADAM17 inh 9.2 (no result: GRIN3A LBD mod, AHR act) | ADAM10 ctr 42.5 | ADAM17 confirm 22.4
CCN(CC)S(=O)(=O)c1cc(NC(=O)Cc2ccc(S(=O)(=O)N3CCOCC3)s2)ccc1Cl	ADAM17 inh 9.9 (no result: AHR act) | ADAM10 ctr inactive | ADAM17 confirm 11.9
COC(=O)C1=C(C)N(Cc2ccc(C(F)(F)F)cc2)C(=NCc2ccccc2C(F)(F)F)NC1c1ccccc1C(F)(F)F (centres undefined)	none (no result: GRIN3A LBD mod, AHR act)
O=C(N[C@H](C(=O)N1CCC[C@H]1C(=O)NCCc1ccccc1Cl)c1ccccc1)c1ccco1	none (no result: GRIN3A LBD mod, AHR act)
CCCCNC(=O)O[C@H]1CC[C@@]23CCCN2C(=O)CCC[C@H]3C1	none (no result: GRIN3A LBD mod, proKLK7 act, AHR act, rCAG binder)
Cc1ccc(Nc2nc3ccccc3s2)c(C)c1	ADAM17 inh 9.0 | ADAM10 ctr 26 | ADAM17 confirm 17
CC1(C)C=Cc2c(ccc(-c3coc4cc(O)ccc4c3=O)c2O)O1	none (no result: GRIN3A LBD mod, proKLK7 act, ADAM10 inh, ADAM17 inh, rCAG binder)
C#CCNC(=O)C[C@@H]1C(=O)N(CCc2ccc(Cl)cc2)C2=CCCCC[C@]21C(=O)OC	none (no result: GRIN3A LBD mod, AHR act)
O=C1OC(c2ccccc2)(c2ccc3cc(O)ccc3c2)c2ccccc21 (centres undefined)	GRIN3A LBD mod 10.4, ADAM17 inh 10.2 (no result: AHR act) | ADAM10 ctr 25.2 | ADAM17 confirm 13.4
Cc1cc(C(=O)N/N=C/c2ccc([N+](=O)[O-])cc2)c2ccccc2n1	none
CN(Cc1ccc(F)cc1)C(=O)CN1C(=O)C2(OCCCO2)c2ccccc21	none (no result: GRIN3A LBD mod, AHR act)
CCC(C)[C@H](NC(=O)[C@@H]1CSC2c3ccccc3C(=O)N21)C(=O)NCC1CCCO1 (some centres undefined)	ADAM17 inh 12 | ADAM10 ctr inactive | ADAM17 confirm inactive
Cc1ccc(C(=O)N/N=C\c2ccccc2[N+](=O)[O-])cn1	none (no result: AHR act)
COc1ccc(NC(=O)c2ccco2)cc1NC(=O)c1ccco1	none
